What was measured:
Test in all cases: PBM; 200 nM protein, PBS
Settings in all cases: dsDNA, one strand shown
[1] = biological target: NKX2-5 (Homo sapiens, UniProt P52952 125-210, R139K)
[2] = biological target: NKX2-5 (Homo sapiens, UniProt P52952 125-210)
[3] = biological target: PITX2 (Homo sapiens, UniProt Q99697 72-157)
[4] = biological target: NKX3-2 (Homo sapiens, UniProt P78367 192-278, P234S)
[5] = biological target: NKX3-2 (Homo sapiens, UniProt P78367 192-278)
NKX3-2 (Homo sapiens, UniProt P78367 192-278), sequence (P78367 192-278): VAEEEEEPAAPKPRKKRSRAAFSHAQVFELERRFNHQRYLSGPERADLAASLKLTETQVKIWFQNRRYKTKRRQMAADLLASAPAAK

NKX2-5 (Homo sapiens, UniProt P52952 125-210, R139K), sequence (P52952 125-210 R139K): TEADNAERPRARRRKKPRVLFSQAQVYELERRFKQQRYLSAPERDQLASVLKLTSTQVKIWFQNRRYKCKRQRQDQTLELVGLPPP
NKX2-5 (Homo sapiens, UniProt P52952 125-210), sequence (P52952 125-210): as the sequence (P52952 125-210 R139K) above, with K15R counted along it
NKX3-2 (Homo sapiens, UniProt P78367 192-278, P234S), sequence (P78367 192-278 P234S): as the sequence (P78367 192-278) above, with P43S counted along it

## CGCCAGGA
[1]
  binding signal: 8.64 upbm affinity estimate (log intensity, higher = more binding, comparable within an allelic series)
[2]
  binding signal: 8.64 upbm affinity estimate (log intensity, higher = more binding, comparable within an allelic series)

## CCGGAGAC
[1]
  binding signal: 8.74 upbm affinity estimate (log intensity, higher = more binding, comparable within an allelic series)
[2]
  binding signal: 8.76 upbm affinity estimate (log intensity, higher = more binding, comparable within an allelic series)

## CACTAAGC
[1]
  binding signal: 10.7 upbm affinity estimate (log intensity, higher = more binding, comparable within an allelic series)
[2]
  binding signal: 10.6 upbm affinity estimate (log intensity, higher = more binding, comparable within an allelic series)

## CGGCGAAC
[1]
  binding signal: 8.65 upbm affinity estimate (log intensity, higher = more binding, comparable within an allelic series)
[2]
  binding signal: 8.62 upbm affinity estimate (log intensity, higher = more binding, comparable within an allelic series)

## ACTTATCG
[1]
  binding signal: 11.2 upbm affinity estimate (log intensity, higher = more binding, comparable within an allelic series)
[2]
  binding signal: 11.2 upbm affinity estimate (log intensity, higher = more binding, comparable within an allelic series)

## CCCGAGGC
[1]
  binding signal: 9.04 upbm affinity estimate (log intensity, higher = more binding, comparable within an allelic series)
[3]
  binding signal: 8.01 upbm affinity estimate (log intensity, higher = more binding, comparable within an allelic series)
[4]
  binding signal: 10.3 upbm affinity estimate (log intensity, higher = more binding, comparable within an allelic series)
[2]
  binding signal: 9.06 upbm affinity estimate (log intensity, higher = more binding, comparable within an allelic series)
[5]
  binding signal: 10.4 upbm affinity estimate (log intensity, higher = more binding, comparable within an allelic series)

## CGGTTTGC
[1]
  binding signal: 8.63 upbm affinity estimate (log intensity, higher = more binding, comparable within an allelic series)
[2]
  binding signal: 8.59 upbm affinity estimate (log intensity, higher = more binding, comparable within an allelic series)

## ATAAGATG
[1]
  binding signal: 10.5 upbm affinity estimate (log intensity, higher = more binding, comparable within an allelic series)
[2]
  binding signal: 10.6 upbm affinity estimate (log intensity, higher = more binding, comparable within an allelic series)

## GCCCTCTA
[1]
  binding signal: 10.4 upbm affinity estimate (log intensity, higher = more binding, comparable within an allelic series)
[2]
  binding signal: 10.5 upbm affinity estimate (log intensity, higher = more binding, comparable within an allelic series)

## ATCCTTAG
[1]
  binding signal: 10.5 upbm affinity estimate (log intensity, higher = more binding, comparable within an allelic series)
[2]
  binding signal: 10.5 upbm affinity estimate (log intensity, higher = more binding, comparable within an allelic series)

## AATAGTCT
[1]
  binding signal: 10.6 upbm affinity estimate (log intensity, higher = more binding, comparable within an allelic series)
[2]
  binding signal: 10.7 upbm affinity estimate (log intensity, higher = more binding, comparable within an allelic series)

## CCAACGCA
[1]
  binding signal: 8.88 upbm affinity estimate (log intensity, higher = more binding, comparable within an allelic series)
[2]
  binding signal: 8.96 upbm affinity estimate (log intensity, higher = more binding, comparable within an allelic series)

## CCTCTCGA
[1]
  binding signal: 11.2 upbm affinity estimate (log intensity, higher = more binding, comparable within an allelic series)
[2]
  binding signal: 11.3 upbm affinity estimate (log intensity, higher = more binding, comparable within an allelic series)

## CCGGGCCA
[1]
  binding signal: 9.01 upbm affinity estimate (log intensity, higher = more binding, comparable within an allelic series)
[2]
  binding signal: 8.94 upbm affinity estimate (log intensity, higher = more binding, comparable within an allelic series)

## ACTCTACT
[1]
  binding signal: 10.7 upbm affinity estimate (log intensity, higher = more binding, comparable within an allelic series)
[2]
  binding signal: 10.8 upbm affinity estimate (log intensity, higher = more binding, comparable within an allelic series)

## CGCGAGCC
[1]
  binding signal: 8.97 upbm affinity estimate (log intensity, higher = more binding, comparable within an allelic series)
[2]
  binding signal: 8.93 upbm affinity estimate (log intensity, higher = more binding, comparable within an allelic series)

## ACAGCGCC
[1]
  binding signal: 8.89 upbm affinity estimate (log intensity, higher = more binding, comparable within an allelic series)
[2]
  binding signal: 8.85 upbm affinity estimate (log intensity, higher = more binding, comparable within an allelic series)

## CCGCAGTC
[1]
  binding signal: 8.8 upbm affinity estimate (log intensity, higher = more binding, comparable within an allelic series)
[2]
  binding signal: 8.72 upbm affinity estimate (log intensity, higher = more binding, comparable within an allelic series)

## CCCGTCAG
[1]
  binding signal: 9.01 upbm affinity estimate (log intensity, higher = more binding, comparable within an allelic series)
[2]
  binding signal: 9.04 upbm affinity estimate (log intensity, higher = more binding, comparable within an allelic series)

## AGCACTAG
[1]
  binding signal: 10.6 upbm affinity estimate (log intensity, higher = more binding, comparable within an allelic series)
[2]
  binding signal: 10.6 upbm affinity estimate (log intensity, higher = more binding, comparable within an allelic series)

## ATAAGCGG
[1]
  binding signal: 10.3 upbm affinity estimate (log intensity, higher = more binding, comparable within an allelic series)
[2]
  binding signal: 10.3 upbm affinity estimate (log intensity, higher = more binding, comparable within an allelic series)

## CCCTTAAC
[1]
  binding signal: 10.9 upbm affinity estimate (log intensity, higher = more binding, comparable within an allelic series)
[2]
  binding signal: 10.8 upbm affinity estimate (log intensity, higher = more binding, comparable within an allelic series)

## ACTGGCCC
[1]
  binding signal: 8.91 upbm affinity estimate (log intensity, higher = more binding, comparable within an allelic series)
[2]
  binding signal: 8.87 upbm affinity estimate (log intensity, higher = more binding, comparable within an allelic series)

## CCCCAACG
[1]
  binding signal: 8.6 upbm affinity estimate (log intensity, higher = more binding, comparable within an allelic series)
[2]
  binding signal: 8.67 upbm affinity estimate (log intensity, higher = more binding, comparable within an allelic series)

## ACCAGGGC
[1]
  binding signal: 8.76 upbm affinity estimate (log intensity, higher = more binding, comparable within an allelic series)
[2]
  binding signal: 8.77 upbm affinity estimate (log intensity, higher = more binding, comparable within an allelic series)

## CCGCACGG
[1]
  binding signal: 8.63 upbm affinity estimate (log intensity, higher = more binding, comparable within an allelic series)
[2]
  binding signal: 8.62 upbm affinity estimate (log intensity, higher = more binding, comparable within an allelic series)

## ACCAAACC
[1]
  binding signal: 8.82 upbm affinity estimate (log intensity, higher = more binding, comparable within an allelic series)
[2]
  binding signal: 8.9 upbm affinity estimate (log intensity, higher = more binding, comparable within an allelic series)

## CCGAGCCA
[1]
  binding signal: 9.01 upbm affinity estimate (log intensity, higher = more binding, comparable within an allelic series)
[2]
  binding signal: 9.05 upbm affinity estimate (log intensity, higher = more binding, comparable within an allelic series)

## ACTAGTAC
[1]
  binding signal: 10.7 upbm affinity estimate (log intensity, higher = more binding, comparable within an allelic series)
[2]
  binding signal: 10.7 upbm affinity estimate (log intensity, higher = more binding, comparable within an allelic series)

## CACAGCCG
[1]
  binding signal: 8.68 upbm affinity estimate (log intensity, higher = more binding, comparable within an allelic series)
[2]
  binding signal: 8.68 upbm affinity estimate (log intensity, higher = more binding, comparable within an allelic series)

## ACCGCGGG
[1]
  binding signal: 8.49 upbm affinity estimate (log intensity, higher = more binding, comparable within an allelic series)
[2]
  binding signal: 8.44 upbm affinity estimate (log intensity, higher = more binding, comparable within an allelic series)

## AGTACTCG
[1]
  binding signal: 11.5 upbm affinity estimate (log intensity, higher = more binding, comparable within an allelic series)
[2]
  binding signal: 11.3 upbm affinity estimate (log intensity, higher = more binding, comparable within an allelic series)

— publication PMC11006913
